In PubChem BioAssay (NCI):
The panel holds about 83,000 compounds, 20% with a hit somewhere; the sample as a whole holds those more often.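 Note: values are percent growth. 100 is the growth of untreated cells, values between 100 and 0 indicate rising inhibition; between -100 and 0 indicates cell death.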 Calls of active or inactive are those of the source. How the source made its calls: active means growth percent below 10; inactive means the rest.

Assays:
Experiment in all cases: NCI-60 one-dose screen, 48 h (100 = growth as untreated, 0 = no growth, -100 = all killed)
SK-MEL-2 melanoma = conditions: 10 µM
SN12C renal = conditions: 10 µM
UO-31 renal = conditions: 10 µM
ACHN renal = conditions: 10 µM
CAKI-1 renal = conditions: 10 µM
A498 renal = conditions: 10 µM
CCRF-CEM leukemia = conditions: 10 µM
MOLT-4 leukemia = conditions: 10 µM
SR leukemia = conditions: 10 µM
RPMI-8226 leukemia = conditions: 10 µM
OVCAR-8 ovarian = conditions: 10 µM
OVCAR-5 ovarian = conditions: 10 µM
OVCAR-4 ovarian = conditions: 10 µM
SK-OV-3 ovarian = conditions: 10 µM
IGROV1 ovarian = conditions: 10 µM
OVCAR-3 ovarian = conditions: 10 µM
HS 578T breast = conditions: 10 µM
NCI/ADR-RES ovarian = conditions: 10 µM
EKVX NSCLC = conditions: 10 µM
TK-10 renal = conditions: 10 µM unless noted

Measured: growth

O=C(O)c1cccc([N+](=O)[O-])c1O
inactive: SK-MEL-2 melanoma 118% | SN12C renal 102% | UO-31 renal 86.1% | ACHN renal 104% | CAKI-1 renal 99% | A498 renal 109% | CCRF-CEM leukemia 100% | MOLT-4 leukemia 99.5% | SR leukemia 94.4% | RPMI-8226 leukemia 107% | OVCAR-8 ovarian 113% | OVCAR-5 ovarian 112% | OVCAR-4 ovarian 111% | SK-OV-3 ovarian 98.4% | IGROV1 ovarian 94.4% | OVCAR-3 ovarian 116% | HS 578T breast 112% | NCI/ADR-RES ovarian 102%

CCCNc1ccc(C2=NCCCN2)cc1
inactive: SK-MEL-2 melanoma 102% | SN12C renal 109% | UO-31 renal 81.7% | ACHN renal 102% | CAKI-1 renal 101% | A498 renal 71.7% | CCRF-CEM leukemia 99.1% | MOLT-4 leukemia 93.7% | SR leukemia 96.9% | RPMI-8226 leukemia 98.2% | OVCAR-8 ovarian 95.4% | OVCAR-5 ovarian 101% | OVCAR-4 ovarian 100% | SK-OV-3 ovarian 107% | IGROV1 ovarian 86% | OVCAR-3 ovarian 99.2% | HS 578T breast 103% | NCI/ADR-RES ovarian 95.2%

O=c1cc(-c2ccccc2)[nH]c2c1CCCC2
inactive: EKVX NSCLC 43.3% | SN12C renal 44.6% | UO-31 renal 50.8% | TK-10 renal 34.5% | ACHN renal 40.5% | CAKI-1 renal 24.5% | A498 renal 19.2% | CCRF-CEM leukemia 32.6% | MOLT-4 leukemia 41.1% | SR leukemia 30.5% | RPMI-8226 leukemia 21.3% | OVCAR-8 ovarian 39.7% | OVCAR-5 ovarian 39.3% | OVCAR-4 ovarian 49.8% | SK-OV-3 ovarian 25.8% | IGROV1 ovarian 44.3% | OVCAR-3 ovarian 15.9% | HS 578T breast 16.3%
active: NCI/ADR-RES ovarian -40.8%

C[C@@H](c1ccccc1)[C@@H](C(=O)O)c1ccccc1
inactive: SK-MEL-2 melanoma 99.5% | SN12C renal 98.1% | UO-31 renal 91.2% | ACHN renal 96.4% | CAKI-1 renal 99.1% | A498 renal 96.7% | CCRF-CEM leukemia 98.9% | MOLT-4 leukemia 102% | SR leukemia 105% | RPMI-8226 leukemia 99.7% | OVCAR-8 ovarian 98.2% | OVCAR-5 ovarian 105% | OVCAR-4 ovarian 94.7% | SK-OV-3 ovarian 100% | IGROV1 ovarian 111% | OVCAR-3 ovarian 104% | HS 578T breast 110% | NCI/ADR-RES ovarian 105%

NC(C(=O)O)c1ccc([N+](=O)[O-])cc1 (stereo not drawn)
inactive: EKVX NSCLC 98% | SN12C renal 91.6% | UO-31 renal 78.2% | TK-10 renal 156% | ACHN renal 98.1% | CAKI-1 renal 99.5% | A498 renal 107% | CCRF-CEM leukemia 98.5% | MOLT-4 leukemia 105% | SR leukemia 113% | RPMI-8226 leukemia 116% | OVCAR-8 ovarian 112% | OVCAR-5 ovarian 92.2% | OVCAR-4 ovarian 107% | SK-OV-3 ovarian 96.4% | IGROV1 ovarian 109% | OVCAR-3 ovarian 107% | HS 578T breast 117% | NCI/ADR-RES ovarian 105%

CN(C)/N=C/c1ccccc1O
inactive: SK-MEL-2 melanoma 90.3% | SN12C renal 97.7% | UO-31 renal 92.3% | ACHN renal 97.6% | CAKI-1 renal 96.1% | A498 renal 94.5% | CCRF-CEM leukemia 100% | SR leukemia 97.9% | RPMI-8226 leukemia 113% | OVCAR-8 ovarian 91.3% | OVCAR-5 ovarian 89.9% | OVCAR-4 ovarian 100% | SK-OV-3 ovarian 105% | IGROV1 ovarian 102% | OVCAR-3 ovarian 110% | HS 578T breast 99.7% | NCI/ADR-RES ovarian 115%

O=C(O)CNC(=O)c1ccccc1
inactive: EKVX NSCLC 93.4%

NC(=S)CN1CCOCC1
active: CCRF-CEM leukemia -25.8%
inactive: EKVX NSCLC 112% | SN12C renal 103% | UO-31 renal 88% | TK-10 renal 99.3% | ACHN renal 103% | CAKI-1 renal 95.6% | A498 renal 89.9% | MOLT-4 leukemia 32.3% | SR leukemia 78.2% | RPMI-8226 leukemia 93.7% | OVCAR-8 ovarian 105% | OVCAR-5 ovarian 105% | OVCAR-4 ovarian 121% | SK-OV-3 ovarian 112% | IGROV1 ovarian 102% | OVCAR-3 ovarian 111% | NCI/ADR-RES ovarian 105%

CC1(c2ccccc2)NC(=O)NC1=O (stereo not drawn)
inactive: EKVX NSCLC 120% | SN12C renal 96.9% | UO-31 renal 82.5% | TK-10 renal 98.8% | ACHN renal 107% | CAKI-1 renal 104% | A498 renal 123% | CCRF-CEM leukemia 102% | MOLT-4 leukemia 101% | SR leukemia 102% | RPMI-8226 leukemia 105% | OVCAR-8 ovarian 103% | OVCAR-5 ovarian 109% | OVCAR-4 ovarian 115% | SK-OV-3 ovarian 107% | IGROV1 ovarian 105% | OVCAR-3 ovarian 121% | NCI/ADR-RES ovarian 114%

COc1cc2c(cc1OC)[C@H](C(=O)O)[C@@H](c1ccc(OC(C)C)c(OC)c1)N(C)C2=O
inactive: EKVX NSCLC 92.7% | SN12C renal 90.4% | UO-31 renal 97.6% | TK-10 renal 96.2% | ACHN renal 96.2% | A498 renal 137% | CCRF-CEM leukemia 96.6% | RPMI-8226 leukemia 95.7% | OVCAR-5 ovarian 98% | OVCAR-4 ovarian 100% | SK-OV-3 ovarian 104% | IGROV1 ovarian 138% | OVCAR-3 ovarian 104% | HS 578T breast 89.3% | NCI/ADR-RES ovarian 111%

NC(=O)N/N=C\c1ccco1
inactive: EKVX NSCLC 119% | SN12C renal 98.4% | UO-31 renal 94.7% | TK-10 renal 100% | ACHN renal 111% | CAKI-1 renal 108% | A498 renal 117% | CCRF-CEM leukemia 102% | MOLT-4 leukemia 101% | SR leukemia 107% | RPMI-8226 leukemia 105% | OVCAR-8 ovarian 109% | OVCAR-5 ovarian 118% | OVCAR-4 ovarian 121% | SK-OV-3 ovarian 102% | IGROV1 ovarian 99.6% | OVCAR-3 ovarian 125% | NCI/ADR-RES ovarian 101%

CC1Cc2ccccc2O1 (stereo not drawn)
inactive: EKVX NSCLC 122% | SN12C renal 106% | UO-31 renal 90.6% | TK-10 renal 129% | ACHN renal 101% | CAKI-1 renal 102% | A498 renal 115% | CCRF-CEM leukemia 112% | MOLT-4 leukemia 105% | SR leukemia 100% | RPMI-8226 leukemia 109% | OVCAR-5 ovarian 110% | OVCAR-4 ovarian 119% | SK-OV-3 ovarian 112% | IGROV1 ovarian 111% | OVCAR-3 ovarian 118% | HS 578T breast 111% | NCI/ADR-RES ovarian 110%

O=S(=O)(O)CC(O)CN1CCN(CCO)CC1 (stereo not drawn)
inactive: EKVX NSCLC 119% | SN12C renal 110% | UO-31 renal 91.6% | TK-10 renal 116% | ACHN renal 111% | CAKI-1 renal 106% | A498 renal 106% | CCRF-CEM leukemia 103% | MOLT-4 leukemia 90.3% | SR leukemia 92.4% | RPMI-8226 leukemia 96.3% | OVCAR-5 ovarian 117% | OVCAR-4 ovarian 114% | SK-OV-3 ovarian 95.3% | IGROV1 ovarian 124% | OVCAR-3 ovarian 108% | HS 578T breast 104% | NCI/ADR-RES ovarian 99.7%

CNS(=O)(=O)c1ccc(Cl)c(Cl)c1
inactive: EKVX NSCLC 99% | SN12C renal 92.7% | UO-31 renal 109% | TK-10 renal 89.4% | ACHN renal 99.5% | A498 renal 104% | CCRF-CEM leukemia 104% | MOLT-4 leukemia 84.9% | SR leukemia 78.1% | RPMI-8226 leukemia 136% | OVCAR-8 ovarian 99.2% | OVCAR-5 ovarian 98.5% | OVCAR-4 ovarian 99.8% | SK-OV-3 ovarian 105% | IGROV1 ovarian 114% | OVCAR-3 ovarian 123% | HS 578T breast 98.9% | NCI/ADR-RES ovarian 110%

CCCCN(CCCC)CCCO
inactive: EKVX NSCLC 110% | SN12C renal 107% | UO-31 renal 104% | TK-10 renal 85% | ACHN renal 105% | CAKI-1 renal 106% | A498 renal 114% | MOLT-4 leukemia 113% | SR leukemia 113% | RPMI-8226 leukemia 158% | OVCAR-8 ovarian 99.8% | OVCAR-5 ovarian 99.4% | OVCAR-4 ovarian 108% | SK-OV-3 ovarian 110% | IGROV1 ovarian 125% | OVCAR-3 ovarian 101% | NCI/ADR-RES ovarian 105%

N#Cc1c(N)sc(=S)c2c1CCCC2
inactive: EKVX NSCLC 107% | SN12C renal 105% | UO-31 renal 91.6% | TK-10 renal 116% | ACHN renal 103% | A498 renal 113% | CCRF-CEM leukemia 101% | MOLT-4 leukemia 95.4% | SR leukemia 93.6% | RPMI-8226 leukemia 95.1% | OVCAR-8 ovarian 103% | OVCAR-5 ovarian 108% | OVCAR-4 ovarian 102% | SK-OV-3 ovarian 103% | IGROV1 ovarian 116% | OVCAR-3 ovarian 113% | HS 578T breast 104% | NCI/ADR-RES ovarian 104%

COc1ncnc2c1cnn2C
inactive: EKVX NSCLC 100% | SN12C renal 98.2% | TK-10 renal 108% | ACHN renal 98.1% | CAKI-1 renal 105% | A498 renal 99.7% | CCRF-CEM leukemia 97% | MOLT-4 leukemia 89.9% | SR leukemia 82.6% | RPMI-8226 leukemia 107% | OVCAR-8 ovarian 103% | OVCAR-5 ovarian 103% | OVCAR-4 ovarian 117% | SK-OV-3 ovarian 104% | IGROV1 ovarian 110% | OVCAR-3 ovarian 109% | HS 578T breast 114% | NCI/ADR-RES ovarian 104%

CC(=O)Nc1cccc(NC(C)=O)n1
inactive: EKVX NSCLC 104% | SN12C renal 99.7% | UO-31 renal 99.4% | TK-10 renal 111% | ACHN renal 105% | CAKI-1 renal 126% | A498 renal 100% | CCRF-CEM leukemia 90.3% | MOLT-4 leukemia 111% | SR leukemia 123% | OVCAR-8 ovarian 105% | OVCAR-5 ovarian 143% | OVCAR-4 ovarian 112% | SK-OV-3 ovarian 101% | OVCAR-3 ovarian 112% | HS 578T breast 102% | NCI/ADR-RES ovarian 131%
